Laboratory results published in PubChem BioAssay (Tox21).
Where “and” joins values, the source holds several entries; their conditions need not be identical. Identical values can stand only once. A number with no mark means an inactive call. A call without a number means that no potency is given here. Calls of active or inactive are those of the source. The call rests on the fitted dose curve.

target: Acetylcholinesterase (Homo sapiens) (UniProt P22303); assay: Acetylcholinesterase (AChE) small molecule antagonists: enzyme-based qHTS assay with human liver microsomes (AID 1347399); conditions: Potency: qHTS inhibition; outcome: qHTS inhibition; series mostly up to 115 µM; further: nearly all actives have a fitted effect of over 60% in size
In short: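 Recombinant human AChE (50 mU/mL in the enzyme mix) and human liver microsomes (0.25 mg/mL final) were preincubated with compound and NADPH (0.25 mg/mL final) for 30 min at 37 C. Acetylthiocholine/DTNB was then added; thiocholine was read colorimetrically after 10 min at room temperature.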

Sequence of Acetylcholinesterase (Homo sapiens) (P22303 whole entry, looked up): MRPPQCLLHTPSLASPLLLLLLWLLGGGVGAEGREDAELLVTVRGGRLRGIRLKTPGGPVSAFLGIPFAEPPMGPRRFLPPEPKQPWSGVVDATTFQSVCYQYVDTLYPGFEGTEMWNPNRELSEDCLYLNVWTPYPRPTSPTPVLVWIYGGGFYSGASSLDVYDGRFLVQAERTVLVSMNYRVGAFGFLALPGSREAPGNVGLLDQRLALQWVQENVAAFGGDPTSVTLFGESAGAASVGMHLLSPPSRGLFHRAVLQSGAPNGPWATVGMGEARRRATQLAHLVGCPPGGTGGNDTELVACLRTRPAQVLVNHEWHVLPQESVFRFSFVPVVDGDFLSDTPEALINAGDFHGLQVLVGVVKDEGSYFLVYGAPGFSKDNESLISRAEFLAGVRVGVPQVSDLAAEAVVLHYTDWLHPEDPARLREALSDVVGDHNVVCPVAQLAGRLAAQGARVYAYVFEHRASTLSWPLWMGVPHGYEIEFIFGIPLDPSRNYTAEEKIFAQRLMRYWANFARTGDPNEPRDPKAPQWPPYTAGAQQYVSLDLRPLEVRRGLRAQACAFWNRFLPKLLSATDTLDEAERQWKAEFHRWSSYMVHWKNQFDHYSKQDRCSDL

| Compound | Potency | activity change, negative = inhibition |
| --- | --- | --- |
| CCc1nccnc1C | inactive | – |
| CCc1ccc(C=O)cc1 | inactive | – |
| C#C[C@]1(OC(C)=O)CC[C@H]2[C@@H]3CCC4=C/C(=N/O)CC[C@@H]4[C@H]3CC[C@@]21CC | inactive | – |
| CCOc1ccccc1O | inactive | – |
| CCOc1ccccc1OCC | inactive | – |
| COc1cc(C=C2CCC/C(=C\c3ccc(O)c(OC)c3)C2=O)ccc1O | inactive | – |
| O=C(O)C(O)[C@H](O)[C@@H](O)[C@H](O)[C@H](O)CO (some centres undefined) | inactive | – |
| CCC1(C)C(=O)N(Cl)C(=O)N1Cl (centres undefined) | inactive | – |
| CC(=O)Nc1ccc(S(N)(=O)=O)cc1 | inactive | – |
| OCCNCc1ccccc1 | inactive | – |
| O=C(O)CNC(=O)c1ccc([N+](=O)[O-])cc1 | inactive | – |
| CC(=C(CCOC(=O)C(C)C)SSC(CCOC(=O)C(C)C)=C(C)N(C=O)Cc1cnc(C)nc1N)N(C=O)Cc1cnc(C)nc1N | inactive | – |
| CC(NC(CCc1ccccc1)C(=O)O)C(=O)N1C(=O)N(C)CC1C(=O)O (centres undefined) | inactive | – |
| CC1CNCC(C)O1 (centres undefined) | inactive | – |
| CC(=O)[C@H]1[C@H](C#N)C[C@H]2[C@@H]3CC=C4C[C@@H](O)CC[C@]4(C)[C@H]3CC[C@@]21C | inactive | – |
| OCCC(F)(F)C(F)(F)C(F)(F)C(F)(F)C(F)(F)C(F)(F)F | inactive | – |
| OC[C@@H](O)[C@H](O)[C@@H](O)[C@@H](O)CO | inactive | – |
| C/C=C/C=C/COC(=O)C(C)C | inactive | – |
| C=C(C)CCO | inactive | – |
| CC(C)c1ccc(C#N)cc1 | inactive | – |

| Compound | Potency | activity change, negative = inhibition |
| --- | --- | --- |
| CCCCCCCCN1CCCC1=O | inactive | – |
| CN=C(NC#N)NCCSCc1csc(N=C(N)N)n1 | inactive | – |
| CN1[C@@H]2CC[C@H]1CC(NC(=O)n1c(=O)[nH]c3ccccc31)C2 (some centres undefined) | inactive | – |
| Cc1cc2c(cc1CC(=O)c1sccc1S(=O)(=O)Nc1onc(C)c1Cl)OCO2 | inactive | – |
| CCC(C)(C)C(=O)O | inactive | – |
| Nc1ncnc2c1ncn2Cc1c(F)cccc1Cl | inactive | – |
| Nc1cc(C(=O)O)c(O)c(S(=O)(=O)O)c1 | inactive | – |
| C[C@H](O)C(=O)Nc1c(I)c(C(=O)NC(CO)CO)c(I)c(C(=O)NC(CO)CO)c1I | inactive | – |
| CC(=O)Nc1cccc(N)c1 | inactive | – |
| CNC(=O)c1cnn(-c2nc(N)c3ncn([C@@H]4O[C@H](CO)[C@@H](O)[C@H]4O)c3n2)c1 | inactive | – |
| CC(=O)CC(=O)OC(C)(C)C | inactive | – |
| CCN(CC)CCCC(C)Nc1ccnc2cc(Cl)ccc12 (centres undefined) | – | -0.628% [at 10.5 µM] and -0.0844% [at 23.6 µM] |
| O=c1c(O)c(-c2ccc(O)cc2O)oc2cc(O)cc(O)c12 | inactive | – |
| CCCCc1ccc2c(n1)[C@@H](c1ccc(OC)cc1C[C@H](C)C(=O)O)[C@H](C(=O)O)[C@H]2c1ccc2c(c1)OCO2 | inactive | – |
| CCCCOCCOC(=O)COc1ccc(Cl)cc1Cl | inactive | – |
| CC(C(=O)O)c1ccc2c(c1)Cc1cccnc1O2 (centres undefined) | inactive | – |
| Cc1ccc(C(N)=O)cc1N | inactive | – |
| O=C(OC(=O)c1ccccc1)c1ccccc1 | inactive | – |
| O=C(CS)OCCOC(=O)CS | inactive | – |
